Assay outcomes from PubChem BioAssay.
An excerpt weighted towards active compounds, which were near 32% of everything screened.
CYP2C19 act – cytochrome P450 2C19 (human) activation | P33261 | recombinant CYP2C19, luciferin-H EGE luminescence; stronger effect = higher value; 0 = fully inhibited enzyme, 1 = untreated enzyme | activation factor at 5 µM | 96,000 tested, under 10 active;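 active means activation factor of at least 2 at 5 µM in the primary screen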;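 further: 0 = wells with 2.5 mM tranylcypromine and 1 = vehicle-only wells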
CYP2C19 inhib – inhibitors of human CYP2C19; CYP2C19 Supersomes, luciferin-H EGE luminescence, 30 min; inhibition, % at 5 µM; AID 778; P33261; 21% of 96,000 active;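 active means CYP2C19 inhibition above a set limit at 5 µM in the primary screen, cut at about 50% in these data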;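 further: plate controls were negative control wells for no effect and 2.5 mM tranylcypromine positive control for full effect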
PostGolgi yeast – growth inhibition of a yeast mutant, post-Golgi transport screen. post-Golgi transport phenotypic cell assay. inhibition, % at 10 µM. 0.9% of 98,000 active;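 further: yeast cells grown in 1536-well plates; yeast grown about 18 h at 30C before absorbance read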
CYP2C9 activ – increases human cytochrome P450 2C9 activity; recombinant CYP2C9, luciferin-H conversion, luminescence; stronger effect = higher value; factor 1 = untreated enzyme, 0 = blocked; activation factor at 5 µM; 1.4% of 96,000 active; P11712;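 active means activation factor of 2 or more for CYP2C9 at a 5 µM dose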;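 further: 0 = sulfaphenazole-blocked wells and 1 = vehicle-only wells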
Target sequence (P11712 whole entry, looked up): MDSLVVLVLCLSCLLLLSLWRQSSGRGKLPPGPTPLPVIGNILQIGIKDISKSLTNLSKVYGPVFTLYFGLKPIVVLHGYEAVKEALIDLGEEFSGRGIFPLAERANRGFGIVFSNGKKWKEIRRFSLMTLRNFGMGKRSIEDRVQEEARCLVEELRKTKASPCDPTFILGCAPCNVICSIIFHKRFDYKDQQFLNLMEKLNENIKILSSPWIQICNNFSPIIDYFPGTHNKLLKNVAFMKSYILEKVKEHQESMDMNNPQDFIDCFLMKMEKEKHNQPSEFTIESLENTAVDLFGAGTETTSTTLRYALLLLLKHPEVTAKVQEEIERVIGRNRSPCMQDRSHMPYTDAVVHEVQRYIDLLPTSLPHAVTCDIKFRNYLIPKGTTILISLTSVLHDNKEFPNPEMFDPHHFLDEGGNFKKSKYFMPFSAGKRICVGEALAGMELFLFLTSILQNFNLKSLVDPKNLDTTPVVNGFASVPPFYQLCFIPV
PostGolgi ctrl – inhibits growth of the yeast control strain; efflux-deficient yeast background strain, growth absorbance A615, 16 h; inhibition, % at 10 µM; 5% of 98,000 active
CYP2C9 inh – human CYP2C9 inhibition | P11712 | CYP2C9 Supersomes, luciferin-H conversion, luminescence | inhibition, % at 5 µM | 20% of 96,000 active | AID 777;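 active means blocking of liver enzyme CYP2C9 beyond about 50% at 5 µM, limit read from the data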
The depositor's hits bear a star. Unless noted, no stated cut-off is given here; in the data, active means inhibition above about 30%; inactive means the rest.

For COc1cccc(C(=O)Nc2ccc3nc(N4CCN(c5ncccn5)CC4)cc(C)c3c2)c1OC the results were PostGolgi yeast -2 and PostGolgi ctrl 41*.
For Cc1ccc(S(=O)(=O)N2CCN(S(=O)(=O)c3ccc(C)cc3)C2c2ccccc2)cc1 the results were CYP2C19 act 0.2, CYP2C19 inhib 79*, PostGolgi yeast -1, CYP2C9 activ 1.4, PostGolgi ctrl 17 and CYP2C9 inh -42.
COC(=O)c1nc2n(n1)C(c1ccc(OC)c(OC)c1OC)C1=C(CCCC1=O)N2 (configuration not stated) was read as CYP2C19 act 1.1, CYP2C19 inhib -13, PostGolgi yeast -6, CYP2C9 activ 0.7, PostGolgi ctrl -8 and CYP2C9 inh 28.
Screening CC(=O)Nc1cccc(NC(=O)CSc2nc(C)c(C)c(C)c2C#N)c1 returned CYP2C19 act 0.3, CYP2C19 inhib 67*, PostGolgi yeast -2, CYP2C9 activ 0.8, PostGolgi ctrl 4 and CYP2C9 inh 19.
CN(CCNC(=O)c1ccc(N2CCCC2=O)cc1)CCc1ccccc1 was read as PostGolgi yeast 6 and PostGolgi ctrl 3.
Screening CCOC(=O)c1c(CN2CCN(Cc3ccccc3)CC2)n(C)c2cc(Br)c(OC)cc12 returned CYP2C19 act 0.9, CYP2C19 inhib 10, PostGolgi yeast 2, CYP2C9 activ 1, PostGolgi ctrl 73* and CYP2C9 inh 3.
Screening O=C(NCc1cccc(Cl)c1)c1cccnc1 returned CYP2C19 act 0.8, CYP2C19 inhib 24, PostGolgi yeast 10, CYP2C9 activ 0.8, PostGolgi ctrl 8 and CYP2C9 inh 17.
`Cc1cccc(NC(=O)c2ccc(C3SCC(=O)N3CCc3ccccc3)cc2)c1C` (configuration not stated) gave CYP2C19 act 0.2, CYP2C19 inhib 82*, PostGolgi yeast -7, CYP2C9 activ 0.1, PostGolgi ctrl 9 and CYP2C9 inh 89*.
`CSCCC(NC(=O)c1ccc(C)o1)C(=O)O` (configuration not stated) gave CYP2C19 act 1, CYP2C19 inhib 0, PostGolgi yeast 6, CYP2C9 activ 1, PostGolgi ctrl -2 and CYP2C9 inh 0.
`O=S(=O)(Nc1ccc2c(c1)OCCO2)c1cnc[nH]1` gave CYP2C19 act 0.9, CYP2C19 inhib 12, PostGolgi yeast -4, CYP2C9 activ 0.2, PostGolgi ctrl 10 and CYP2C9 inh 78*.
Screening CCN1C(=O)/C(=C2/SC(C)=C(C)N2CC)SC1=S returned CYP2C19 act 0.6, CYP2C19 inhib 41, PostGolgi yeast -1, CYP2C9 activ 0.8, PostGolgi ctrl 10 and CYP2C9 inh 22.
For CCOc1ccc(-n2c(SC(C)C)nc3c(c2=O)SCC3)cc1 the results were CYP2C19 act 0.7, CYP2C19 inhib 32, PostGolgi yeast -6, CYP2C9 activ 0.6, PostGolgi ctrl 3 and CYP2C9 inh 42.
CCCc1nc(SCC(=O)N2CCC(Cc3ccccc3)CC2)c2c(=O)n(C)c(=O)n(C)c2n1 was read as CYP2C19 act 0.3, CYP2C19 inhib 66*, PostGolgi yeast 22, CYP2C9 activ 0.1, PostGolgi ctrl 38* and CYP2C9 inh 95*.
For CCn1c2ccc(CC(=O)O)cc2c2cc(CC(=O)O)ccc21 the results were CYP2C19 act 0.9, CYP2C19 inhib 8, PostGolgi yeast -1, CYP2C9 activ 1, PostGolgi ctrl 2 and CYP2C9 inh 2.
O=C(Cc1sc(-c2ccccc2)nc1-c1ccccc1)Nc1ccccc1 was read as CYP2C19 act 1, CYP2C19 inhib 0, PostGolgi yeast 18, CYP2C9 activ 0.5, PostGolgi ctrl 10 and CYP2C9 inh 52*.
For Cc1noc(C)c1CSc1ccc(Br)cc1 the results were CYP2C19 act 0, CYP2C19 inhib 96*, PostGolgi yeast 10, CYP2C9 activ 0.9, PostGolgi ctrl 11 and CYP2C9 inh 11.
`Cc1nnc(SCC(=O)Nc2ccccc2)n1CCc1ccccc1` gave CYP2C19 act 0.7, CYP2C19 inhib 34, PostGolgi yeast 7, CYP2C9 activ 0.9, PostGolgi ctrl 4 and CYP2C9 inh 14.
For FC(F)(F)c1ccc(N2CCOCC2)c(Nc2nc3ccccc3n3cnnc23)c1 the results were CYP2C19 act 0.8, CYP2C19 inhib 20, PostGolgi yeast 7, CYP2C9 activ 0.9, PostGolgi ctrl 52* and CYP2C9 inh 10.
`CC(=O)Oc1ccc2c(C)cc(=O)[nH]c2c1` gave CYP2C19 act 1.1, CYP2C19 inhib -7, PostGolgi yeast -1, CYP2C9 activ 1, PostGolgi ctrl 8 and CYP2C9 inh 2.
Cc1nnc(SCCn2c(N(C)Cc3ccccc3)nc3c2c(=O)[nH]c(=O)n3C)s1 was read as CYP2C19 act 1, CYP2C19 inhib -4, PostGolgi yeast 13, CYP2C9 activ 0.9, PostGolgi ctrl 12 and CYP2C9 inh 9.
For CC(C)CNC(=O)c1cc2nc3c(c(C(F)(F)F)n2n1)CCc1ccccc1-3 the results were CYP2C19 act 0.3, CYP2C19 inhib 68*, PostGolgi yeast -7, CYP2C9 activ 0.1, PostGolgi ctrl -6 and CYP2C9 inh 88*.
CCOc1cccc2c1OC1(C)CC2NC(=O)N1c1cccc(F)c1 (configuration not stated) was read as CYP2C19 act 0.8, CYP2C19 inhib 15, PostGolgi yeast -12, CYP2C9 activ 0.9, PostGolgi ctrl 0 and CYP2C9 inh 10.
CSc1cccc(NC(=O)c2ccco2)c1 was read as CYP2C19 act 0.4, CYP2C19 inhib 58*, PostGolgi yeast 8, CYP2C9 activ 1.2, PostGolgi ctrl -8 and CYP2C9 inh -16.
`O=C(CSc1nc(C2CC2)nc2ccccc12)N1CCc2ccccc2C1` gave CYP2C19 act 1, CYP2C19 inhib -3, PostGolgi yeast -6, CYP2C9 activ 0.9, PostGolgi ctrl 68* and CYP2C9 inh 9.
`COC(=O)CSc1nnc(C)n1-c1cccc(OC)c1` gave CYP2C19 act 0.9, CYP2C19 inhib 13, PostGolgi yeast 6, CYP2C9 activ 1, PostGolgi ctrl 12 and CYP2C9 inh 1.
COc1cccc(C2C(C(=O)c3sc(C)nc3C)=C(O)C(=O)N2CCN(C)C)c1OC (configuration not stated) was read as CYP2C19 act 1, CYP2C19 inhib 2, CYP2C9 activ 1.1 and CYP2C9 inh -5.
`COc1ccc(-c2nc(-c3ccccc3)nc(N3CCN(C)CC3)c2C#N)cc1` gave CYP2C19 act 0.9, CYP2C19 inhib 5, PostGolgi yeast -3, CYP2C9 activ 0.8, PostGolgi ctrl 33* and CYP2C9 inh 23.
`Cc1ccc(S(=O)(=O)CC(=O)N(C)C)cc1` gave PostGolgi yeast 1 and PostGolgi ctrl 12.
For CCCC(C(=O)NC1CCCC1)N(CCCN1CCOCC1)C(=O)c1snc(C(N)=O)c1N (configuration not stated) the results were CYP2C19 act 0.9, CYP2C19 inhib 7, PostGolgi yeast 4, CYP2C9 activ 1, PostGolgi ctrl 3 and CYP2C9 inh 2.
